# Screening results from PubChem.
# PD-1 reversal: activators reversing PD-1 mediated T-cell inhibition. primary human CD4 T cells, PD-L1 beads, CellTiter-Glo 96 h. activation, % (test concentration not listed). 29,000 tested, under 10 active. AID 2316; call rule not given here;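 note: 0% = median vehicle wells and 100% = positive control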
# STK33 inh: human STK33 kinase inhibition; actives 0.44% (n = 27,000); inhibition, % at 12.5 µM; Q9BYT3; ADP-Glo luminescence, MBP substrate; in the data active = inhibition above about 20%; inconclusive = no clear call, values can overlap the other calls
# Target sequence (Q9BYT3 whole entry, looked up): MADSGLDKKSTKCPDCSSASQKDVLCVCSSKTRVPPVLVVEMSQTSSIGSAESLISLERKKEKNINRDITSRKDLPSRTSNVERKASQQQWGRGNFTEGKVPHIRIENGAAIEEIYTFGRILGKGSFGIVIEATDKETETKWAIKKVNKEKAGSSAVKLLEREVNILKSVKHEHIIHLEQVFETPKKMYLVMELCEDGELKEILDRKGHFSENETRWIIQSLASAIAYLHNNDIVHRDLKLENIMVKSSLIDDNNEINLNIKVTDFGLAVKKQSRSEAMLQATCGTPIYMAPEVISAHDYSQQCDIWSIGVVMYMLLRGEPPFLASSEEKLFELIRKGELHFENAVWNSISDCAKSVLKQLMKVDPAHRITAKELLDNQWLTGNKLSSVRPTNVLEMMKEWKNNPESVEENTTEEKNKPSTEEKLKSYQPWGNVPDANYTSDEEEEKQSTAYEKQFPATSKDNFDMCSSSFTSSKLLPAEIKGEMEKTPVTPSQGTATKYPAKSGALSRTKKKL
# NOMO-1 viab: STK33 inhibitor candidate reducing NOMO-1 cell viability; NOMO-1 AML viability, CellTiter-Glo luminescence, 72 h; actives 7.5% (n = 37,000); inhibition, % (test concentration not listed); in the data active = inhibition above about 80%; inconclusive = no clear call, values can overlap the other calls
# * marks the source's active call; other numbers are inactive results; ? = inconclusive; nt = no result given. The entries come from a sample that favours hits as a whole.
SMILES,PD-1 reversal,STK33 inh,NOMO-1 viab
COC(=O)c1ccc(Oc2ccc(Cl)cc2Cl)o1,1,-2,6
CC1OC(OCC2OC(O[C@H]3CC[C@@]4(C)C(CC[C@@]5(C)C6=C(CCC45)C4CC(C)(C)CC[C@]4(C(=O)OC4OC(CO)C(O)C(O)C4O)CC6)C3(C)C)C(O)C(O)C2O)C(O)C(O)C1O (stereo partly drawn),nt,-6,nt
CCCCC/C=C/C=C/C(O)CCCCCCCC(=O)O (stereo not drawn),0,-6,28
Cc1nnc(SCC(=O)N2N=CCC2c2ccccc2)s1 (stereo not drawn),3,1,11
C/C(=N\O)c1ccc2c(c1)CCO2,1,nt,17
C[C@H]1CN([C@@H](C)CO)C(=O)Cc2cc(NS(=O)(=O)c3cccs3)ccc2O[C@H]1CN(C)Cc1ccc(-c2ccccc2)cc1,-2,10,115*
C[C@H](CO)N1C[C@H](C)[C@@H](CN(C)C(=O)Nc2cccc3ccccc23)Oc2c(NC(=O)c3nc4ccccc4s3)cccc2C1=O,-4,nt,99*
O=C(Nc1ccc(S(=O)(=O)NC23CC4CC(CC(C4)C2)C3)cc1)C1CC1,2,nt,33
CC(C)c1ccc2c(c1)CCC1[C@](C)(C(=O)O)CCC[C@]21C (stereo partly drawn),0,-6,19
CS/C(NC1CCCCC1)=C(/C#N)S(=O)(=O)c1ccc(Cl)cc1,0,nt,38
C[C@H]1CN([C@@H](C)CO)C(=O)c2cccc(NC(=O)C3CCCCC3)c2O[C@H]1CN(C)Cc1ccc(Oc2ccccc2)cc1,0,nt,57
Cc1c(C(=O)Nc2sc3c(c2C(=O)NC2CCS(=O)(=O)C2)CCCC3)oc2ccccc12 (stereo not drawn),2,1,-2
CC(=O)OC[C@]12CCC(C)=CC1O[C@@H]1[C@H](O)[C@@H](O[C@H]3O[C@H](CO)[C@@H](O)[C@H](O)[C@H]3O)[C@@]2(C)C12CO2 (stereo partly drawn),nt,5,nt
C[C@H]1CN([C@@H](C)CO)C(=O)c2cc(NS(=O)(=O)c3ccccc3)ccc2O[C@@H]1CN(C)Cc1ccc(C(=O)Nc2ccccc2N)cc1,-1,nt,23
CCn1c(SCC(=O)N2c3ccccc3Sc3ccccc32)nnc1-c1cccc(Cl)c1,0,?,24
COc1ccc(NC(=O)Nc2cccc3c2O[C@@H](CN(C)Cc2ccc(C(=O)Nc4ccccc4N)cc2)[C@H](C)CN([C@H](C)CO)C3=O)cc1,-2,nt,125*
C[C@@H]1CN([C@@H](C)CO)C(=O)c2cccc(NC(=O)Nc3ccccc3)c2O[C@@H]1CN(C)Cc1ccc(C(=O)Nc2ccccc2N)cc1,0,nt,140*
CSc1cccc(NC(=O)C(C)NS(=O)(=O)c2ccccc2)c1 (stereo not drawn),-1,-2,39
CS(=O)(=O)N(CC(=O)Nc1ccc(C(F)(F)F)cc1)c1ccccc1Cl,-2,-3,21
CS(=O)c1sc(C(=O)OCc2ccccc2)c2c1C(=O)CC(C)(C)C2 (stereo not drawn),-7,nt,116*
O=Cc1c2[nH]c3ccccc3c2cc2[nH]c3ccccc3c12,nt,-2,25
O=c1[nH][nH]c(=O)n1CCCc1cc2cccc3ccc4cccc1c4c32,0,2,7
CCOC(=O)c1ccc(NC(=O)CSc2nc3cc4ccccc4cc3[nH]2)cc1,-6,11,111*
Cc1ccc(S(=O)(=O)c2ccc(Cl)cc2)cc1S(=O)(=O)N1CCCC1,-1,nt,69
C[C@@H]1CN([C@@H](C)CO)C(=O)c2cc(NC(=O)Nc3ccc(F)cc3)ccc2O[C@@H]1CN(C)Cc1ccc(Cl)c(Cl)c1,0,2,113*
SMILES,PD-1 reversal,STK33 inh,NOMO-1 viab
C[C@@H]1CN([C@H](C)CO)C(=O)c2cccc(NC(=O)CCCCCC(=O)Nc3ccccc3N)c2O[C@H]1CN(C)CC1CC1,0,nt,122*
COc1cccc(-c2nc(SCC(=O)Nc3cccc(C(F)(F)F)c3)[nH]c(=O)c2C#N)c1,0,-8,-7
CC1C(=O)C(=O)[C@@H]2O[C@@H]2C1=O (stereo partly drawn),0,-2,96*
O=C1O[C@@H](c2ccccc2)[C@@H](c2ccccc2)N2[C@@H](c3ccc(OCCO)cc3)[C@]3(C(=O)Nc4ccc(C#CCCO)cc43)[C@@H](C(=O)N3CCCCCCC3)[C@H]12,nt,14,nt
Cc1n[nH]c(=S)n(/N=C/C=C/c2ccccc2)c1=O,-29,1,28
COc1cc2c(c(OC)c1OC)-c1ccc(OC)c(=O)cc1[C@@H](NC(C)=O)CC2,nt,2,118*
